In PubChem BioAssay AID686979 (National Center for Advancing Translational Sciences (NCATS), 2013):
Values joined by “and” are separate entries in the source; they are usually repeats but may differ in a detail not shown here. Identical values can stand only once. Among all 420,000 compounds or so, about 50,000 (12%) were called active. Not shown: some 26% with an inconclusive outcome. The call rests on the fitted dose curve; in most records, active means well fitted inhibition curve with a large enough effect; inconclusive means small, poorly fitted or top-dose-only effect; inactive means flat fitted curve, though single readings scatter. The sample as a whole holds a higher share of actives than the screen did. Where a SMILES comes first, the peptide text is derived from it. [ ]: non-standard residue; d: D form. ξ: configuration not given here. Ac5c = NC1(C(=O)O)CCCC1; ξS = NC(CO)C(=O)O

test: qHTS for Inhibitors of human tyrosyl-DNA phosphodiesterase 1 (TDP1): qHTS in cells in presence of CPT; details: chicken DT40 Tdp1-/-;hTDP1 cells + 20 nM CPT, ATP luminescence, 48 h; series mostly up to 46.2 µM; activity change, negative = growth inhibition: at the top concentration; further: nearly all actives have a fitted effect of over 55% in size
Outline: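 Cell growth measured by CellTiter-Glo luminescence after a minimum 48 h, 37 C compound exposure with 20 nM CPT in Tdp1-knockout DT40 cells stably expressing hTDP1, seeded 400/well; qHTS titration format.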
On the % scale 0 is the no-effect control and ±100 the full control effect; potency means the concentration at half of the fitted maximal effect.

Compound	activity change, negative = growth inhibition	Potency
CC(=O)c1c(C)[nH]c(C(=O)Nc2cc(S(=O)(=O)N(C)C)ccc2C)c1C	-11.6% (inactive)	
COc1cc(C(c2c(NC(=O)c3ccco3)sc(C)c2C)N2CCOCC2)cc(OC)c1OC (stereo not given)		23.1 µM (active)
O=C(Oc1ccccc1Cl)c1ccc(N2CCOCC2)c([N+](=O)[O-])c1	-13.1% (inactive)	
O=C1N(Cc2ccccc2)c2ccc(Cl)cc2C1(O)c1c[nH]c2ccccc12 (stereo not given)		23.1 µM (active)
O=C(NCCCNC(=O)NC1CCCCC1)NC1CCCCC1	-19.5% (inactive)	
O=C(Nc1ccccc1C(=O)N1CCCCCC1)c1ccccc1Cl	5.74% (inactive)	
Cc1ccc(-n2nc(CO)c(C(=O)NCCc3ccccc3)n2)cc1	8.8% (inactive)	
CCOC(=O)c1nc(Nc2ccc(C(=O)OC)cc2)c2ccccc2n1		7.31 µM (active) and 16.4 µM (active)
CC(C)(C(=O)NO)c1ccccc1	-26.7% (inactive)	
COc1ccccc1-c1nn(Cc2ccccc2)cc1C(=O)N1CCN(c2ncccn2)CC1		25.9 µM (active)
COCCCN1C(=O)C(=O)/C(=C(/O)c2ccc(S(=O)(=O)N3CCOCC3)cc2)C1c1ccc(F)cc1 (stereo not given)	-34% (inactive)	
O=S(=O)(O)c1nc2ccccc2n1Cc1ccc(Cl)cc1	0.399% (inactive)	
CCc1ccc(Oc2coc3cc(O)ccc3c2=O)cc1		inactive
CSc1ccccc1C(=O)NCc1ccccc1	1% (inactive)	
CCOC(=O)c1nnn(CC(=O)NC(=O)Nc2ccccc2F)c1C(=O)OCC	-18.1% (inactive)	
Cc1ccc(C2=Nc3c(ccc4ccccc34)C(c3ccncc3)=NN2)cc1		18.4 µM (active)
CC1(c2nnc(-c3ccncc3)o2)CC(c2cccnc2)=NO1 (stereo not given)	1.74% (inactive)	
CCOc1ccc(NS(=O)(=O)c2ccc(OCC(=O)NCCCOC)cc2)cc1	-7.83% (inactive)	
CCN(CCCNC(=O)Cn1ncc2c([nH]c3ccccc32)c1=O)c1cccc(C)c1	-3.13% (inactive)	
NNc1nc2c(Cl)cccc2s1	-14% (inactive)	
CN(C)C(=O)c1cccc(-c2cnc3c(NC=O)cc(-c4ccc(C(=O)N5CCOCC5)cc4)cn23)c1		29.1 µM (active)
CCN(CC(=O)Nc1c(F)cccc1F)C(=O)CN1c2cccc3cccc(c23)S1(=O)=O	-0.627% (inactive)	
CC1CCN(c2ccc([N+](=O)[O-])cc2C(N)=O)CC1	-6.2% (inactive)	
CN(C(=O)CN1C(=O)CCSc2ccc(S(=O)(=O)N3CCCC3)cc21)c1ccccc1	-2.65% (inactive)	
COc1ccc(CSc2nnnn2-c2ccc(O)cc2)cc1F	-50.4% (inactive)	

Compound	activity change, negative = growth inhibition	Potency
CCc1nc2ccc(C(=O)N(C)Cc3ccco3)cn2c1N(C)C(=O)Cc1ccccc1		inactive
CCC(C)NC(=O)c1cc(Cl)ccc1OC (stereo not given)	-7.43% (inactive)	
COc1cc2c(cc1OC)CN(CC(=O)Nc1ccc(F)cc1)CC2	0.106% (inactive)	
CCC/C=C(\CCC)C(NC(=O)Cc1ccccc1)c1ccc(C(=O)OC)cc1 (stereo not given)		18.4 µM (active)
O=S(=O)(NCc1cccnc1)c1ccc(Br)s1	-22.4% (inactive)	
CCOC(=O)C(CO)NC(=O)C1(NC(C)=O)CCCC1 (stereo not given) (Ac-[Ac5c]-[ξS]-OEt)	18% (inactive)	
O=C(COC(=O)CCc1ccc(S(=O)(=O)N2CCOCC2)cc1)Nc1cccc(Cl)c1	1.87% (inactive)	
COc1ccc2oc(-c3ccc(C)c(NC(=O)c4sc5ccccc5c4Cl)c3)nc2c1	-24% (inactive)	
O=S(=O)(/N=C(/Nc1ccccc1)c1ccccc1)c1cccs1	-15.8% (inactive)	
CCCOc1ccc(C(=O)NCCc2ccccc2)cc1	-25.3% (inactive)	
CCOC(=O)C1(Cc2cccc(OC)c2)CCN(C(C)CC(C)(C)O)CC1 (stereo not given)	-9.64% (inactive)	
COc1cc(C(=O)OCCCN2CCOCC2)cc(OC)c1OC	-16.7% (inactive)	
O=C(CC1CCCCC1)NCc1ccc(F)cc1	-1.57% (inactive)	
CCOc1ccccc1NC(=O)Cn1ncc2ccc([N+](=O)[O-])cc21	-25.4% (inactive)	
Cn1nnc2cc(C(=O)NCCC3=CCCCC3)ccc21	-5.42% (inactive)	
NC(=O)Cc1nc2scc(-c3ccc(Cl)cc3)c2c(=O)[nH]1	-7.61% (inactive)	
CC(C)(C)n1nnnc1C(c1ccc(F)cc1)N1CCN(Cc2ccc3c(c2)OCO3)CC1 (stereo not given)	-17.6% (inactive)	
Cn1c(=N)n(CC(O)c2ccccc2)c2ccccc21 (stereo not given)	-9.01% (inactive)	
CCCc1nnc(SCC(=O)N2C(C)CCCC2C)n1CC (stereo not given)	4.32% (inactive)	
Cc1cc(O)ccc1NC1=CC(=O)CC(C)(C)C1	-0.129% (inactive)	
Cc1ccc(CNC(=O)[C@@H](NC(=O)Cc2ccccc2)C(C)C)cc1	-11.3% (inactive)	
C=CC1=C(C(=O)O)N2C(=O)[C@@H](NC(=O)/C(=N/OCC(=O)O)c3csc(N)n3)[C@H]2SC1	-3.01% (inactive)	
C=CCC[C@@H](Cc1ccc(F)cc1)C(=O)O[C@H](CNC(=O)[C@H](CC=C)CC(=O)N(CCO)Cc1ccccc1)c1ccccc1		18.4 µM (active)
COc1ccc(NC(=O)CN(C)C(=O)CNC(=O)C2CCCCC2)cc1		inactive
CC(=NNC(=O)c1ccc2nc[nH]c2c1)c1ccc(Br)cc1	-16.2% (inactive)	

Compound	activity change, negative = growth inhibition	Potency
CCOc1ccc(CN2CCN(Cc3c[nH]c4ccccc34)CC2)cc1		3.66 µM (active)
COc1ccccc1Cc1nc(-c2ccc(C)cc2)no1	-29.4% (inactive)	
O=C(C1CCCO1)N1CCN(C(=O)C23CC4CC(CC(C4)C2)C3)CC1 (stereo not given)	-21.8% (inactive)	
CCc1ccc2c(c1)C(c1ccc([N+](=O)[O-])cc1)=NNC(c1ccccc1)=N2	-24.4% (inactive)	
O=C(CSc1ncn[nH]1)N/N=C/c1ccc(F)cc1	0.0663% (inactive)	
O=C(O)c1ccccc1OCc1ccccc1Cl	-16.6% (inactive)	
CCOC(=O)CC1C(=O)NCCN1c1nc2c(C)cccn2c(=O)c1/C=C1\SC(=S)N(C(C)CC)C1=O (stereo not given)		16.4 µM (active)
Cc1sc2ccccc2c1CNC[C@H]1O[C@@H](n2ccc(=O)[nH]c2=O)[C@H](O)[C@@H]1O	0.888% (inactive)	
NC(=O)COC(=O)c1cc(S(=O)(=O)N2CCN(c3ccccc3)CC2)ccc1Cl	-7.08% (inactive)	
CCOc1cc(/C=N/O)ccc1OCc1ccccc1F	2.25% (inactive)	
Cc1ccc(NC(=O)C2CCCN2S(=O)(=O)c2cccc3cccnc23)c(C)c1 (stereo not given)		23.1 µM (active) and 16.4 µM (active)
CCCCn1c(N)c(N(CC(C)C)C(=O)c2ccc(Br)o2)c(=O)[nH]c1=O	-20% (inactive)	
O=C1c2ccccc2C(=O)N1CCCCCCN1C(=O)c2ccccc2C1=O	-18% (inactive)	
O=C(Nc1ccc2c(c1)OCCO2)C1c2ccccc2OCC(=O)N1Cc1ccccn1 (stereo not given)	2.14% (inactive)	
CCC(Oc1ccccc1C)C(=O)Nc1ccc(S(=O)(=O)Nc2cc(C)on2)cc1 (stereo not given)	7.59% (inactive)	
Cc1ccc(Nc2nc(CSc3nnnn3-c3ccccc3)cc(=O)[nH]2)cc1		23.1 µM (active)
COc1ccc2c(c1)C(=O)Nc1cc(Cl)ccc1N2	11.6% (inactive)	
O=C(O)CC1S/C(=N\N=C/c2ccccc2O)N(c2ccc(O)cc2)C1=O (stereo not given)	0.955% (inactive)	
CC(C)n1c(-c2cccs2)nc2ccccc21	-29.4% (inactive)	
CCCc1c(C)nc2c(Br)cccc2c1Cl	-1.98% (inactive)	
O=C(NCCN1CCOCC1)c1cc(Sc2cccc(Cl)c2)nc2ccccc12	-34% (inactive)	
CCN1C(=O)N[C@@H](c2ccccc2)[C@H](C(C)=O)[C@H]1C	-20% (inactive)	
CCCCSc1[nH]c(=O)c(C(=O)OCC)cc1C#N	-15.2% (inactive)	
COc1ccccc1-c1cnn2c(N3CCOCC3)cc(C)nc12	10.4% (inactive)	
O=C(O)CCC(=O)N(Cc1ccccc1)Cc1ccccc1	-9% (inactive)	

Compound	activity change, negative = growth inhibition	Potency
O=C(/C=C/c1cn(CC(O)CN2CCc3ccccc32)c2ccccc12)c1ccc(Br)cc1 (stereo not given)		18.4 µM (active)
N#Cc1ccc(C(=O)OCC(=O)NC(=O)NC2CCCCC2)cc1	-7.73% (inactive)	
O=C(CSc1nc2ccccc2c(=O)n1CCCO)N1CCc2ccccc21	-21.9% (inactive)	
CCn1cc(/C=C(\NC(=O)c2ccc(C)cc2)C(=O)NCCN2CCOCC2)c2ccccc21	-28.7% (inactive)	
Cc1ccc(NC(=S)NCc2ccccc2Cl)c(C)c1		23.1 µM (active)
COC(=O)c1ccccc1NC(=O)CSc1nc2c(c(=O)[nH]1)CCC2	-3% (inactive)	
CSc1nc(N(C)NC(=O)c2cccc(C)c2)c2ccccc2n1		0.0517 µM (active)
CCCCOc1ccc(C(=O)NO)cc1		10 µM (active)
Cc1nc2ccccc2nc1CC(O)(c1ccccc1)c1ccccc1	-15.5% (inactive)	
CC1(C)CC(=O)c2cc(C(=O)NCc3ccccc3)c(=O)[nH]c2C1	-12.3% (inactive)	
Cc1ccc2c(c1)-c1c(cnn1CC(=O)Nc1ccccc1C#N)CO2	-15.2% (inactive)	
N#CCCN(C(=S)Nc1ccc(Cl)c(Cl)c1)C1CCCCC1	-10.7% (inactive)	
c1ccc(-c2cnc(CN3CCN(c4ccccc4)CC3)o2)cc1	0.628% (inactive)	
COc1ccc(CCNC(=O)Cn2c(=O)n(-c3ccccc3)c(=O)c3c(C)c(C)sc32)cc1OC	-27.4% (inactive)	
CCC(C)NC(=O)/C=C/c1ccc(S(=O)(=O)NCc2ccco2)cc1 (stereo not given)	0.277% (inactive)	
COc1ccc(NC(=O)CN(C)C(=O)c2n[nH]c3ccccc23)cc1	-7.97% (inactive)	
Cc1ccc(S(=O)(=O)N(C)C2(C)CCS(=O)(=O)C2)cc1 (stereo not given)	-24.8% (inactive)	
O=C(CSc1nc2ccccc2[nH]1)Nc1nc(-c2ccccc2)c(-c2ccccc2)o1	12.2% (inactive)	
Cc1ccc(S(=O)(=O)N2CCc3cc(C(=O)Nc4ccc(Cl)cc4C)ccc32)cc1	-7.99% (inactive)	
COc1ccc(C2Sc3ccccc3NC3=C2C(=O)c2ccccc23)c(OC)c1OC (stereo not given)		1.84 µM (active)
CC(C)(C)c1ccc(C(=O)NCC(c2ccc(Cl)cc2)N2CCOCC2)cc1 (stereo not given)		23.1 µM (active)
COCCNc1nc(-c2ccccc2)nc2c1oc1ccccc12	3.02% (inactive)	
O=C(Oc1ccc(C(=S)N2CCOCC2)cc1)c1ccc(F)cc1	-2.14% (inactive)	
OC(c1ccccc1)c1nc(/C=C/c2ccc(C(F)(F)F)cc2)cs1 (stereo not given)	-21.7% (inactive)	
COc1ccc(CCNC(=O)CCCn2c(=O)c3ccccc3n(Cc3ccc(C)cc3)c2=O)cc1OC		23.1 µM (active)
